Source: PubChem (National Center for Advancing Translational Sciences (NCATS))
BAZ2B inh: inhibitors of human BAZ2B bromodomain. Q9UIF8. AlphaScreen BAZ2B-H3K14Ac peptide displacement. Potency, µM (doses to about 114 µM), inactives show at the highest dose activity change, negative = inhibition, actives largely listed as inhibitors. hit rate 4.4% among 360,000. AID 504333; note: potency is the fitted concentration of half-maximal effect; % is set by controls: 0 for no effect and ±100 for the full control effect; nearly all actives have a fitted effect of over 60% in size
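Complex of BAZ2B and biotin-H3K14Ac (50 nM apiece) forms over 30 min at RT, then faces library compounds up to 110 uM for another 30 min; AlphaScreen beads added, 20 min dark incubation, luminescence read.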
HP1b binding inh: blocks HP1-beta chromodomain binding to methylated histone tails; AlphaScreen HP1-beta / biotin-H3K9me3 peptide binding; hit rate 0.56% among 390,000; Potency, µM (doses to about 114 µM), for the others: at the highest dose activity change, negative = inhibition, hits mostly inhibitors; AID 540317; P83916; note: potency is the fitted concentration of half-maximal effect; nearly all actives have a fitted effect of over 70% in size
Target sequence (P83916 whole entry, looked up): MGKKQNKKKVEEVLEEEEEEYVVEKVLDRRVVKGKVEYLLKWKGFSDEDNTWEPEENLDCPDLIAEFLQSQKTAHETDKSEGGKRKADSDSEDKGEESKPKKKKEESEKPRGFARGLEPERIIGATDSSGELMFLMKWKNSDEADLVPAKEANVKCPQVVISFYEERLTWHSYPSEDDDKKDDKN
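Compound inhibition of the preformed complex between 50 nM HP1-beta and 50 nM biotinylated H3K9me3 peptide was read by AlphaScreen. Buffer was PBS pH 7.4 with 0.01% Tween-20. Incubations ran 30 min at room temperature, with 10 ug/mL donor/acceptor beads.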
PI5P4Ka inh: inhibitors of human PI5P4K alpha; AID 652105; P48426; hit rate 1.2% among 330,000; max response, %; PI5P4Kalpha enzyme, ADP-Glo luminescence, 60 min; active compounds read low; active = max response of -50% or lower; inconclusive = between -30% and -50%; inactive = -30% or higher; note: value at the top dose of about 77 µM; % is set by controls: 0 for no effect and ±100 for the full control effect
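Enzyme plus substrate dispensed, test compounds pinned in, then ATP (5 microM final) added. After 60 min at RT, ADP-Glo reagent 1 for 45 min and reagent 2 for 30 min preceded luminescence imaging.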
JMJD2A Tudor: inhibitors of human JMJD2A Tudor domain; Potency, µM (doses to about 114 µM), for inactives: at the top dose activity change, negative = inhibition, most hits filed as inhibitors; AID 504339; hit rate 4.4% among 390,000; AlphaScreen JMJD2A-Tudor / H3K4me3 peptide binding; note: potency is the fitted concentration of half-maximal effect; % is set by controls: 0 for no effect and ±100 for the full control effect; nearly all actives have a fitted effect of over 50% in size
JMJD2E inh: JMJD2E (human) inhibition; hit rate 1.6% among 230,000; Potency, µM (doses to about 57.1 µM), without a hit: top-dose activity change, negative = inhibition, actives largely listed as inhibitors; AID 2147; JMJD2E catalytic domain, FDH-coupled NADH fluorescence (FDH is formaldehyde dehydrogenase); B2RXH2; active = well fitted inhibition curve with a large enough effect, not every such curve was filed as active; inconclusive = small, poorly fitted or top-dose-only effect, or another doubt; inactive = no such curve, though single readings can be large or run the other way;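 note: potency is the fitted concentration of half-maximal effect; 0% = wells with enzyme and -100% = buffer wells without enzyme; nearly all actives have a fitted effect of over 50% in size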
Target sequence (B2RXH2 1-337 limits assumed): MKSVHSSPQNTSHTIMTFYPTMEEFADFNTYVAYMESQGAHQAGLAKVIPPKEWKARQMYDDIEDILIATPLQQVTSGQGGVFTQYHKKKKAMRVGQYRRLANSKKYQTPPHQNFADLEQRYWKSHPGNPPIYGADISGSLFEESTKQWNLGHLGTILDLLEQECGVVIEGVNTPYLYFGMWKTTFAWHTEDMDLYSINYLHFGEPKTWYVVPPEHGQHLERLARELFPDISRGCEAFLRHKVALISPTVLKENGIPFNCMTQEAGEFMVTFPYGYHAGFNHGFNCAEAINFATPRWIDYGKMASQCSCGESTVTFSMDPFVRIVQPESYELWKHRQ
L3MBTL1 inh: L3MBTL1 (human) inhibition | Q9Y468 | AlphaScreen L3MBTL1–H3K9me1 peptide binding | Potency, µM (series often up to 57.1 µM), for the others: at the top dose activity, negative = inhibition, usual class: inhibitors | hit rate 0.66% among 230,000 | AID 485360; note: potency is the fitted concentration of half-maximal effect; % is set by controls: 0 for no effect and ±100 for the full control effect; nearly all actives have a fitted effect of over 60% in size
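AlphaScreen assay: L3MBTL1 (50 nM final) was preincubated 30 min at room temperature with biotinylated H3(1-15)K9me1 peptide (75 nM final), then 30 min with library compounds; streptavidin donor and nickel chelate acceptor beads (10 ug/mL final) added, 30 min dark.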
ADP-Glo counter: counter-screen for PI5P4K inhibitors: ADP-Glo detection interference, no enzyme | Potency, µM (series often up to 76.9 µM), for inactives: at the top dose activity change, negative = inhibition, most hits filed as inhibitors | ADP-Glo detection counter-screen, luciferase luminescence, no enzyme | 1,100 tested, under 10 active | shares compounds with PI5P4Ka inh
* marks the source's active call; other numbers are inactive results; ? = inconclusive; . = no result shown; [ ] = another dose, or the depositor's remark. Hits are enriched below; roughly 5.7% of the tested compounds scored in any of these assays. Unless noted, calls come from the whole dose curve; as a rule, active = well fitted curve in the direction sought with a large enough effect; inconclusive = small, poorly fitted or top-dose-only effect, or another doubt; inactive = no such curve, though single readings can be large; an effect the other way counts as inactive or inconclusive.

SMILES | BAZ2B inh | HP1b binding inh | PI5P4Ka inh | JMJD2A Tudor | JMJD2E inh | L3MBTL1 inh | ADP-Glo counter
CCCn1c2ccccc2c2cnn(CC(=O)NCC3CCN(Cc4ccc(F)cc4)CC3)c(=O)c21 | -7% | -21% | . | -30% | . | . | .
COc1cc(/C=N/Nc2nc(C)cc(=O)[nH]2)ccc1O | -3% | 45% | -1 | 3% | . | . | .
O=C(COC(=O)c1ccc(NS(=O)(=O)c2cccs2)cc1O)Nc1nc2ccccc2s1 | -34% | 13% | -69* | -28% | ? | -13% | 5%
Cc1ccc(S(=O)(=O)N(C)c2cccc3cccnc23)cc1 | . | . | . | -3% | . | . | .
Cc1ccc(NC(=O)c2c3c(nc4ccccc24)CCC3)cc1S(=O)(=O)N(C)C | ? | -14% | -52* | -30% | -11% | . | 3%
CC1Cn2c(nc(=O)c3c2NCN(CCc2ccccc2)C3)S1 (centres undefined) | -4% | 42% | -1 | -3% | 0% | . | .
O=C(Oc1ccc(N(Cc2cccs2)C2=NS(=O)(=O)c3ccccc32)cc1)c1ccccc1Cl | -1% | ? | -65* | ? | 24% | -1%[11.4 µM] | 0%
COc1cc(Cl)c(C)cc1NC(=O)CSc1sc2c(O)cc(=O)[nH]c2c1C#N | 40µM* | 1% | -73* | 56µM* | . | . | -6%
CCc1cnc2c(c1SCC(=O)c1ccc(Cl)cc1)c(=O)n(C)c(=O)n2C | 0% | 31% | . | -11% | . | . | .
CCOc1ccc(Cl)cc1S(=O)(=O)n1cnc2ccccc21 | 1% | 19% | 1 | -4% | 9% | 1% | -7%
CCn1nc(C(=O)OCC(=O)N2CC(=O)Nc3ccccc32)c2ccccc2c1=O | -5% | 25% | 2 | -4% | 0% | -15% | .
c1ccc(-c2cc3nc(NCc4cccs4)nc(NCc4ccc5occc5c4)c3s2)cc1 | . | . | . | . | . | . | -7%
Cc1cc(-c2nn(-c3ccccc3F)cc2CN2CCN(c3ccncc3)CC2)c(C)s1 | -25% | -17% | 3 | ? | 3% | -29% | .
C=CCNC(=O)COC(=O)c1c2c(nc3ccccc13)CCC2 | 50µM* | ? | -75* | 28µM* | . | . | -4%
Cc1n[nH]c(=O)nc1NCc1ccco1 | 2% | 15% | -6 | -6% | -7% | -2%[11.4 µM] | .
Cc1ccc(C(c2cc(Cl)c3cccnc3c2O)N2CCN(C)CC2)cc1 (centres undefined) | 22µM* | ? | -89* | 45µM* | . | . | 6%
Cc1ccc(C=C2C=C(c3ccccc3)OC2=O)cc1 | . | . | 1 | . | . | . | .
COC(=O)CCC(=O)OC1(C)C(=O)C2=CN(c3ccccc3)C(c3ccc(OC)cc3)=CC2=C(Br)C1=O (centres undefined) | . | -17% | ? | ? | ? | . | .
COc1cccc(C2C(C#N)=C(N)OC3=C2C(=O)CC(c2ccco2)C3)c1OCc1ccc(F)cc1 (centres undefined) | ? | -24% | -12 | ? | -8% | -24% | .
Cc1cc2nc(-c3ccc(SCC(=O)N4CCOCC4)nc3)[nH]c2cc1C | -13% | 28% | . | -20% | ? | 5%[11.4 µM] | .
COc1cccc(OCC(=O)O/N=C(\N)c2ccc(OC)c(OC)c2)c1 | 36% | 83% | 0 | 38% | -2% | 26% | .
N#Cc1ccccc1OCc1cn(CC(=O)c2ccc(O)cc2)nn1 | . | 3% | -58* | 20µM* | . | . | -11%
CCOC(=O)c1ccc(NC2SC(=O)N(Cc3cccc(C(=O)O)c3)C2=O)cc1 (centres undefined) | -5% | 41% | . | -21% | . | . | .
CCOc1ccc(NC(=O)CC2C(=O)N(CC)C(=S)N2CCNC(C)=O)cc1 (centres undefined) | 4% | 13% | -3 | -7% | 3% | 0% | .
O=C(O)c1ccc(-c2nc(-c3ccccc3Cl)cs2)cc1 | ? | 19% | -65* | -10% | ? | 9% | 2%
SMILES | BAZ2B inh | HP1b binding inh | PI5P4Ka inh | JMJD2A Tudor | JMJD2E inh | L3MBTL1 inh | ADP-Glo counter
Cc1nc(N2CCOCC2)nc2c1CCC2 | 0% | 34% | -1 | -4% | ? | 7% | .
CCCc1cc(=O)oc2cc(C)c(CN3CCCC3)c(O)c12 | 13µM* | -14% | -81* | 50µM* | ? | 8.9µM* | -10%
Cc1ccc(NC(=O)CN(C)C(=O)COc2ccc(C(=O)c3ccc(F)cc3)cc2)cc1 | -33% | 31% | -2 | -21% | -7% | -5% | 5%
Cc1ccc(NC(=O)c2ccc3snnc3c2)cc1Cl | -16% | 40% | . | -2% | . | . | .
CCOc1ccc(N(CC)S(=O)(=O)N2CCCC(C(=O)Nc3ccc(OC)c(Cl)c3)C2)cc1 (centres undefined) | -12% | 37% | . | -13% | . | . | .
Cc1noc(C)c1C(=O)Nc1ccc(-n2ccc(C(F)(F)F)n2)cc1 | 3% | -39% | ? | -25% | . | . | 4%
CCCCNC(=O)c1onc(CSc2ccc(OC)cc2)c1C(=O)O | -1% | 41% | -50* | -33% | -5% | 6% | -3%
O=C(OCc1nnc(-c2ccccc2)o1)c1ccc(S(=O)(=O)NCc2ccco2)cc1 | 79µM* | ? | -54* | 79µM* | 0% | -29% | -3%
Cc1ccc(-c2csc(NC(=O)c3ccccc3Cl)c2C(=O)O)cc1 | -13% | 19% | -55* | -21% | . | . | 4%
C/C(=N/Nc1ccccc1[N+](=O)[O-])c1ccc([N+](=O)[O-])cc1 | ? | 11% | 2 | -19% | . | . | .
O=c1[nH]c(-[n+]2ccccc2)c(/C=N/N=C(\[O-])c2ccccc2)s1 | -7% | -3% | -8 | -8% | -2% | . | .
CCCN=C1N/C(=C\c2ccco2)C(=O)N1c1ccccc1 | -8% | 23% | 0 | -19% | ? | . | .
CC(=O)c1cccc(NC(=O)[C@H](Cc2ccccc2)N2Cc3ccccc3C2=O)c1 | -21% | 18% | . | -18% | . | . | .
O=C(CCCc1nc(-c2ccccc2)no1)Nc1cc(C(F)(F)F)cc(C(F)(F)F)c1 | 22% | 68% | . | 10% | . | . | .
Nc1cc(-c2ccncc2)c[nH]c1=O | -12% | 13% | -56* | -33% | 1.1µM* | ? | 4%
NC(=O)c1ccsc1NC(=O)COC(=O)CNC(=O)c1ccc(F)cc1 | -6% | 37% | -51* | -19% | . | -1% | 2%
COc1ccc(S(=O)(=O)Nc2ccc(NC(C)=O)cc2)cc1Cl | -12% | 25% | 3 | -12% | -7% | -4% | .
COc1ccc(-c2nc(C)c(CCNC(=O)c3cccc(C)c3)s2)cc1OC | -2% | 8%[57 µM] | . | -22% | . | . | .
O=C1NC(=O)C(=Cc2ccco2)S1 | . | 19% | -3 | -12% | . | . | .
COc1cccc(CNc2nc(NC(C)C)nc3ccsc23)c1 | . | . | . | . | . | . | 2%
O=C(Cc1ccc(Cl)cc1Cl)Nc1cccc(S(=O)(=O)Nc2ccccc2F)c1 | ? | ? | -51* | ? | -12% | 9% | -2%
Cc1cccc(S(=O)(=O)NC(=O)C2(C)CCN2C(=O)Cc2cc(F)ccc2F)c1 (centres undefined) | . | . | -73* | . | . | . | -8%
O=C(Cc1cccs1)Nc1nnc(SCc2cccc3ccccc23)s1 | ? | 30% | -53* | -29% | -5% | -48% | -1%
COc1ccccc1CNc1nc(NC(C)C)nc2cc(-c3ccccc3)sc12 | . | . | . | . | . | . | -9%
O=c1cc(O)c2c(=O)n(C3CCCCC3)c3ccccc3c2o1 | ? | 30% | . | -31% | -13% | -6% | .
